Source: PubChem BioAssay AID588852 (The Scripps Research Institute Molecular Screening Center, 2011)
Among all 360,000 compounds or so, about 4,600 (1.3%) were called active. The sample holds actives, similar compounds and a random draw of the others, so the mix is not that of the screen.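 Rule for the calls: active = percent inhibition above its own plate's cutoff, namely the mean of that plate's compound wells plus 3 SD; inactive = the rest.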 Peptide text beside a SMILES is read from it. * marks the point of attachment. Bz = O=C(c1ccccc1)*

The compounds below were run against Muscarinic acetylcholine receptor M1 (Homo sapiens) (UniProt P11229) (assay: human M1 muscarinic receptor antagonists, primary screen, CHO-K1 cells, Fluo-8 calcium fluorescence, 1536-well (AID 588852;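 note: peak over basal fluorescence ratio during 140 s after agonist addition; 0% = ACh EC80 plus DMSO and 100% = DMSO alone without agonist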)). Details: CHO-K1 hM1, Fluo-8 calcium fluorescence, ACh EC80 antagonist; at 3 µM; stronger effect = higher value.
Chain of Muscarinic acetylcholine receptor M1 (Homo sapiens) (P11229 whole entry, looked up): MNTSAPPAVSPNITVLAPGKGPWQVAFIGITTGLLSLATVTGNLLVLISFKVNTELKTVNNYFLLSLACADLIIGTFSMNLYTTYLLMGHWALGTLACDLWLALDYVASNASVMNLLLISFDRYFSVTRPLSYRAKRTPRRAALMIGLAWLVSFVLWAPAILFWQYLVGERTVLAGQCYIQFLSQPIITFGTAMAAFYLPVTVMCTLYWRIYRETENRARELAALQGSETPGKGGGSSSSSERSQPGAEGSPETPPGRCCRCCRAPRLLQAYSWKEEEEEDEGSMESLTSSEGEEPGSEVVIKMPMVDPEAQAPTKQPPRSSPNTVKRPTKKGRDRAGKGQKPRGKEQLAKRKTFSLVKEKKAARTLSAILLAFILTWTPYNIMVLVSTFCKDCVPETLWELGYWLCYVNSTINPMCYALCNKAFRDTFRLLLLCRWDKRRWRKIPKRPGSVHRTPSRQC

inhibition, active:
CCSc1nsc(NC(=O)Nc2cccc(C(C)=O)c2)n1 51.1%
CCCCCCC(O)(CCN1CCCCC1)c1ccccc1 (configuration not stated) 98.8%
Cc1nc2c(OCc3ccc(Cl)cc3Cl)cccn2c1N(C)CC1CC1 43.8%
CC(C)OCCCNc1ncnc2c1[nH]c1ccc(F)cc12 49.6%
COc1ccc(C(=O)NC2CCCc3c2cnn3-c2cccc(C)c2C)c(OC)n1 (configuration not stated) 46.9%

inhibition, inactive:
O=C(COc1ccccc1F)Nc1nc(-c2ccccn2)cs1 -7.13%
Cn1cccc1C(=O)NNC(=O)COc1ccc(Br)cc1 -13%
CCNC(=S)NNC(=O)C1CCN(Cc2ccccc2)CC1 -7.27%
O=C(COc1ccc(Cl)cc1)Nc1ccccc1CO 3.31%
COC(=O)c1ccc(CN2C(=O)C(Cc3ccccc3)ON=C2c2ncccc2C)o1 (configuration not stated) 0.28%
C/C=C(\C)C(=O)NCCN1C2=NC[C@H](Cc3ccc(O)cc3)N2C[C@@H]1Cc1ccc(OC)cc1 -3.4%
COc1cccc2c1OCC(CN1CCN(C3CCCCC3)C(CCO)C1)=C2 (configuration not stated) 28%
O=c1c2c(ncn1Cc1ccccc1)nc1n2CCC1 -9.57%
COc1ccc(CN2CCCC(C(=O)N3CCCCC3)C2)cc1 (configuration not stated) 5.19%
CC12C(=O)N(n3cnnc3)C(=O)C1C1C=CC2C1 (configuration not stated) 2.29%
CCOC(=O)c1ccc(NC(=O)CS(=O)(=O)c2cn(CC)c3ccccc23)cc1 -2.75%
CCCCOc1ccc(CON(C(C)=O)C(C)=O)cc1Cl 6.46%
COc1ccc(/C=C2\SC(=S)N(CCC(=O)N3CCOCC3)C2=O)cc1OC -11%
CSCCC(NC(=O)c1ccco1)C(=O)NCCc1ccc(F)cc1 (configuration not stated) 4.11%
O=C(NC(Cc1ccccc1)C(=O)N1CCCC1C(=O)O)c1ccccc1 (stereo not drawn) (Bz-Phe-Pro-OH; configuration not given here) -9.18%
CCOC1CS(=O)(=O)CC1OCC (configuration not stated) -4.01%
O=C(Nc1cccc(Cl)c1)c1cc([N+](=O)[O-])ccc1N1CCN(CCO)CC1 -7.1%
